From PubChem BioAssay AID1018 (Sanford-Burnham Center for Chemical Genomics, 2008) come the findings set out here.

Screen size: about 200,000 compounds; about 15 (0.007%) were called active. Rule as the data show it: active = displacement above about 50%; inactive = the rest. For the sample, actives were picked, then their nearest neighbours and some compounds at random.

This assay deals with E3 ubiquitin-protein ligase XIAP (Homo sapiens) (UniProt P98170). As to the kind of experiment: small molecules displacing peptide from XIAP – biochemical, IAP family, fluorescence polarization (AID 1018). Particulars: XIAP BIR domain, at 20 µM, stronger effect = higher value.
E3 ubiquitin-protein ligase XIAP (Homo sapiens), sequence (P98170 whole entry, looked up, the tested form may be a part): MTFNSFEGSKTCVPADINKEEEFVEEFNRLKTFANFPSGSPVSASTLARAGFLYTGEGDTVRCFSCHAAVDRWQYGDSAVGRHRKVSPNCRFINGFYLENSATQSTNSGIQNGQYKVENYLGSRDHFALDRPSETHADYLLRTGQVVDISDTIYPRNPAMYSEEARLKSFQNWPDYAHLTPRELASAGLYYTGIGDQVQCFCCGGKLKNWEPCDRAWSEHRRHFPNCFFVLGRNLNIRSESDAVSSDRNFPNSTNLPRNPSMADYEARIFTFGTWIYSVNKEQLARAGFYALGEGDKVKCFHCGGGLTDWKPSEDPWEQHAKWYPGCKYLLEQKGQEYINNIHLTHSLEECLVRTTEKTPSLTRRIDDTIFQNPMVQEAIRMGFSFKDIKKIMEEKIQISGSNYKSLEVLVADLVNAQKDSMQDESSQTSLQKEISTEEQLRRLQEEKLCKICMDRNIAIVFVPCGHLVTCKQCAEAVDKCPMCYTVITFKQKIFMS
Turning to `Cc1cccc(S(=O)(=O)NCC2CCCO2)c1` (centres undefined), the displacement was -6.3% (inactive).
As for `CN(C)C(CNC(=O)Cc1cccc(C(F)(F)F)c1)c1ccco1` (centres undefined), the figure is -10.8% (inactive).
As for `CC(=O)C1C(c2cccc(F)c2)NC(=O)NC1(O)C(F)(F)F` (centres undefined), the figure is 0% (inactive); as for `CCOC(=O)c1ccc(NC(=O)N2CCN(CCc3ccccc3)CC2)cc1`, -8.1% (inactive); as for `CCOC(=O)C1(CC2CC2)CCN(Cc2ccc(O)c(Cl)c2)CC1`, -4.8% (inactive).
As for `O=c1[nH]nc(CNc2ccc(OC(F)(F)F)cc2)c2ccccc12`, the figure is -3.9% (inactive); as for `CC1CCN(S(=O)(=O)c2ccc(N/N=C(/C#N)C(N)=O)cc2)CC1`, -6.4% (inactive).
Consider `Cc1ccc(N/C(N)=N/c2nc(CSc3ccc(C)cc3)cc(=O)[nH]2)cc1`, for which the displacement is 1.1% (inactive).
For `COc1ccc(C(=O)NC(=S)N2CC(C)OC(C)C2)cc1OC` (centres undefined), the displacement is -1.8% (inactive).
As for `Cc1ccc(NC(=O)COC(=O)c2ccc3c(c2)NC(=O)C2CCCN32)cc1` (centres undefined), the figure is -1.5% (inactive).
The result for `O=C(COc1cccc(NC(=O)c2cccc([N+](=O)[O-])c2)c1)c1ccc(F)cc1` reads 59.8% (active); that for `O=S(=O)(/C=C/c1ccccc1)N1CCN(c2ccccc2)CC1`, -3.9% (inactive).
As for `CCC(Oc1ccccc1)C(=O)N1CC(C)CC(C)C1` (centres undefined), the figure is 2.4% (inactive); as for `Cc1ccc(C(NC(N)=O)c2ccccc2C)cc1` (centres undefined), -1.9% (inactive); as for `CCN1CCCC1CNC(=O)Cn1cccc1C(=O)c1ccccc1` (centres undefined), -6.4% (inactive).
`CC(=O)c1cc(-c2ccccc2)n(CC(=O)Nc2cc(C)cc(C)c2)c1C`: the displacement is -1% (inactive).
The result for `COc1ccccc1CCc1nnc(CCC(=O)NCCCOc2cccnc2)o1` reads -4.3% (inactive); that for `Cc1ccc(C)c2[nH]c(=O)c(CN(Cc3ccco3)C(=S)NCC3CCCO3)cc12` (centres undefined), 0.3% (inactive).
Take `Fc1cccc(Cn2cc(C(=S)N3CCOCC3)c3ccccc32)c1`: the displacement is -4.3% (inactive).
On to `O=C(Nc1ccccc1C(F)(F)F)NC1CCCCC1`, for which the displacement is -2.8% (inactive).
The result for `O=C(CNC(=O)c1ccc(N2C(=O)c3ccccc3C2=O)cc1)OCC(=O)c1ccccc1` reads -3.8% (inactive); that for `CCC/C=N/NC(=O)c1ccc(F)cc1`, -5.5% (inactive).
The result for `CCOC(=O)C(=O)Nc1cc(Cl)ccc1C` reads -10.6% (inactive).
Regarding `O=C(CN1CCc2ccccc2C1)Nc1ccc(F)cc1F`, the displacement was -0.5% (inactive).
For `O=C(COc1cccc(NC(=O)c2cccc([N+](=O)[O-])c2)c1)c1ccc(Br)cc1`, the displacement was -6.2% (inactive).
As for `CCOC(=O)N1CCN(c2cc(NCCC(=O)O)c3c4c(onc24)-c2ccccc2C3=O)CC1`, the figure is 67.3% (active); as for `CCN1/C(=C/c2ccc3cc(C)ccc3[n+]2CC)Sc2cc(C)ccc21`, 1.8% (inactive).
With `CC(C)(C)n1nnnc1C(c1cccnc1)N1CCN(c2cccc(C(F)(F)F)c2)CC1` (centres undefined), the displacement is -2.9% (inactive).
As for `CC(=O)Nc1cccc(NC(=O)Nc2cccc(Cl)c2C)c1`, the figure is -2.6% (inactive).
As for `c1ccc(Cn2nnc3c(NCc4ccc5c(c4)OCO5)nc(C4CC4)nc32)cc1`, the displacement is -10.8% (inactive).
The result for `O=C1c2ccccc2-c2onc3ccc(N4CCCC4)c1c23` reads -14.9% (inactive); that for `Cc1ccc(C(=O)Nc2ncc(C)s2)o1`, -3.4% (inactive).
As to `CN(C)c1nc(N)nc(CSc2nnnn2-c2ccccc2)n1`, the displacement was -5.7% (inactive).
As for `O=C(COC(=O)CCc1nc2ccccc2s1)Nc1cccc(S(=O)(=O)N2CCOCC2)c1`, the figure is -5.8% (inactive); as for `CCCCCCCCNC(=O)c1cnsn1`, -0.1% (inactive).
The result for `O=C(NC1CCCc2ccccc21)c1ccc(S(=O)(=O)N2CCOCC2)cc1` (centres undefined) reads -3.4% (inactive).
The result for `Cn1c(=O)[nH]c(=O)c2c1nc(N1CCCCC1)n2CCSc1nc2ccccc2o1` reads -3.9% (inactive).
Take `O=C(CCCC(=O)OCC(Cl)=C(Cl)Cl)Nc1cccc(F)c1`: the displacement is -3.5% (inactive).
As for `CCOC(=O)CSC(=S)NC(=O)c1ccc(OC)cc1`, the figure is -1.6% (inactive).
Consider `N#Cc1nc(COc2ccccc2)oc1N1CCN(Cc2ccccc2)CC1`, for which the displacement is 0.7% (inactive).
The result for `O=C1NC2=C(CCc3ccccc32)C(c2ccccc2)N1` (centres undefined) reads -5.4% (inactive); that for `COc1ccc(NC(=O)c2cc(OC)c(OC)cc2OC)c(S(=O)(=O)N2CCOCC2)c1`, -3.3% (inactive).
For the compound `O=C(O)[C@H](Cc1ccccc1)N1Cc2ccccc2C1=O`, the displacement was 2.3% (inactive).
As for `COc1ccc(CN2C(=O)c3cccnc3C2Nc2cc(Cl)c(OC)cc2OC)cc1` (centres undefined), the figure is 9.6% (inactive); as for `CCN1/C(=C/c2ccc3cc(C)ccc3[n+]2CC)Sc2ccccc21`, -5.1% (inactive); as for `Cc1ccc(Cn2nnc3c(=O)[nH]c(C4CCN(S(=O)(=O)c5ccc(C)cc5)CC4)nc32)cc1`, -2% (inactive).
The result for `Cc1ccc(Cn2cccc2C2=NC(C)CO2)cc1` (centres undefined) reads -0.2% (inactive); that for `CCOc1cccc2cc(C(=O)N3CCc4ccccc43)c(=O)oc12`, -88.7% (inactive); that for `COc1cccc(-c2cc(C(=O)NCCCn3ccnc3)c3ccccc3n2)c1`, -3% (inactive).
As for `O=c1c(Cc2ccc(F)cc2)c(O)ccn1CCc1ccccn1`, the figure is -4.4% (inactive); as for `O=C(CCCOc1ccccc1)Nc1ccc(S(=O)(=O)N2CCOCC2)cc1`, -4.6% (inactive).
With `Cc1ccc(CNC(=O)Cn2cc(C(F)(F)F)ccc2=O)cc1`, the displacement was -2.9% (inactive).
`O=C(O)CCCc1nc(-c2ccccc2)no1`: the displacement is -1.3% (inactive).
As for `Cc1ccc(NC(=O)c2ccc(Cl)nc2)cc1`, the figure is -3.5% (inactive).
With `COC(=O)c1c(Cl)c2n3ccccc3c(C)c(-c3ccccc3)c-2c1C(=O)OC`, the displacement is -0.6% (inactive).
As for `CN1CCN(C2CCCCCC2)CC1`, the figure is -7.6% (inactive); as for `CN1CCN(CC(O)COC(c2ccccc2)c2ccccc2)CC1` (centres undefined), -2.7% (inactive); as for `COc1cccc(C(=O)COc2cccc(NC(=O)c3cccc([N+](=O)[O-])c3)c2)c1`, -1.9% (inactive).
As for `O=C(CNC(=O)c1ccc(N2C(=O)c3ccccc3C2=O)cc1)OCC(=O)c1ccc(Cl)cc1`, the figure is 77.6% (active); as for `CC(C)Oc1cccc(C(=O)C2CCCN(Cc3ccc4nonc4c3)C2)c1` (centres undefined), -5.9% (inactive).
The result for `COc1cc(C)c(Cl)c(C)c1S(=O)(=O)NC1CC(C)(C)NC(C)(C)C1` reads -4.7% (inactive); that for `CCOC(=O)c1c(C)[nH]c(C)c1C(=O)CSc1nnc(-c2ccncc2)n1C`, -0.3% (inactive); that for `CCOC(=O)C1=C(C)NC(=NC)SC1c1ccccc1` (centres undefined), -5% (inactive).
Consider `O=[N+]([O-])c1ccccc1OCCCN1CCOCC1`, for which the displacement was -4.4% (inactive).
The result for `Cc1nn2cc(-c3ncc(C(F)(F)F)cc3Cl)cnc2c1Br` reads -5.1% (inactive).
As for `Cc1ccccc1N(CC(=O)O)S(C)(=O)=O`, the figure is -4.6% (inactive); as for `CCc1c(C)nc2c(Br)cccc2c1SCCC#N`, -0.5% (inactive); as for `CC(=O)OCCNc1cc(N2CCN(C)CC2)c2noc3c2c1C(=O)c1ccccc1-3`, -1.6% (inactive).
As for `CCOC(=O)c1ccc(NC(=S)NCCCN2CCCCC2)cc1`, the figure is -4.4% (inactive); as for `O=c1[nH]c2cc3c(cc2cc1CN(Cc1cccnc1)C(=S)NCc1ccco1)OCO3`, -8.9% (inactive).
With `O=C(COC(=O)c1cccc(S(=O)(=O)N2CCc3ccccc32)c1)Nc1ccc(Cl)cn1`, the displacement was -4.3% (inactive).
The result for `Cc1ccc(S(=O)(=O)N2CCOCC2)cc1NC(=O)COC(=O)c1ccccc1OCc1c(C)noc1C` reads 0.2% (inactive).
The result for `CCC(C)NC(=O)Cc1c(OC)ccc2cc(Br)ccc12` (centres undefined) reads -4.6% (inactive).
The result for `O=C(NC1CCCC1)C(c1ccncc1)N(Cc1ccco1)C(=O)c1ccc(-c2ccccc2)[nH]1` (centres undefined) reads -0.5% (inactive); that for `O=C(NCCCO)c1ccc(CSc2nc3ccccc3[nH]2)cc1`, -4% (inactive); that for `CCCOC(=O)c1sc2nc3c(cc2c1N)C(=O)CCC3`, -6% (inactive).
For `O=C(c1ccc2c(=O)n(C3CCCC3)c(=S)[nH]c2c1)N1CCCCCC1`, the displacement is 68.1% (active).
As for `COCCNC(=O)NC(=O)COC(=O)c1ccc2[nH]c3c(c2c1)CCCC3`, the figure is -1.1% (inactive).
The result for `CCN1/C(=C/c2ccc3cc(C)ccc3[n+]2C)Sc2ccc3sccc3c21` reads 72.1% (active).
The result for `COC(=O)c1cn(NC(=O)c2ccc3c(c2)OCO3)c(=O)c2ccccc12` reads -3.5% (inactive); that for `CCCc1cc(-c2n[nH]c(=S)n2CC)cs1`, -5.7% (inactive); that for `CCCCOC(=O)Nc1ccc(OC)cc1S(=O)(=O)N1CCOCC1`, 58.7% (active).
In the case of `COc1cc(OC)c(C(=O)NCC(c2cccs2)N(C)C)cc1OC` (centres undefined), the displacement is -4.3% (inactive).
Turning to `Cc1sc2ncn(-c3ccccc3)c(=O)c2c1C`, the displacement was 4.2% (inactive).
The result for `CCc1ccc(C(=O)COC(=O)CNC(=O)c2ccc(N3C(=O)c4ccccc4C3=O)cc2)cc1` reads -2.7% (inactive).
The result for `CCOc1ccccc1NC(=O)c1nc[nH]c1C(=O)Nc1ccccc1OCC` reads -4.1% (inactive); that for `C=C(C)C1Cc2c(C)nn(-c3cccc4ccccc34)c2C1` (centres undefined), -4.8% (inactive); that for `CC1=C(C(=O)Nc2ccccc2)C(c2ccccc2[N+](=O)[O-])NC(=O)N1` (centres undefined), -1.5% (inactive).
On to `CCOC(=O)c1c(-c2ccccc2)oc2ccc(O)c(CN3CCN(C)CC3)c12`, for which the displacement is -5.2% (inactive).
The result for `Cc1ccc(Cn2nnc3c(=O)[nH]c(C4CCN(S(=O)(=O)c5ccc(F)cc5)CC4)nc32)cc1` reads 63.3% (active); that for `COc1ccc(OC)c(NC(=O)C23CC4CC(C2)CC(n2cnc(Br)n2)(C4)C3)c1`, -3.2% (inactive).
In the case of `CC(C)(C)n1nnnc1C(c1ccncc1)N(Cc1ccccc1)Cc1ccco1` (centres undefined), the displacement is -4.2% (inactive).
The result for `CC(=O)C(C(C)=O)C1(O)C(=O)c2ccccc2C1=O` reads -3.4% (inactive).
The result for `Cc1ccc(NC(=O)c2ccc(-n3cncn3)c([N+](=O)[O-])c2)cc1` reads -3.6% (inactive).
